Experimental findings from PubChem BioAssay are described below.

Assay [1] has as its target 6-phosphogluconate dehydrogenase, decarboxylating (Homo sapiens) (UniProt P52209). The assay is described as follows: 6PGD enzyme inhibitors, primary screen, biochemical, human, recombinant enzyme, NADPH absorbance (AID 1159550). To be noted: recombinant 6PGD, NADPH absorbance 341 nm; at 10 µM; stronger effect = higher value.
In assay [2] the target is Mitogen-activated protein kinase 7 (Homo sapiens) (UniProt Q13164). Description: ERK5 transactivation activators in reporter cells, primary screen, cell-based, HTS (AID 1508626;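 active means luciferase signal above three times the same-plate solvent-only control wells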;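 further: luciferase driven by Gal4-ERK5 fusion binding five Gal4 sites before minimal TATA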). To be noted: HeLa Gal4-ERK5 transactivation, 18 h, at 5 µM, stronger effect = higher value.
Assay [3] in a line: circadian clock period modulators, cell-based, LOPAC library, luminescence reporter (AID 2774; call rule not given here;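 further: values are relative to mean of DMSO wells on each plate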). To be noted: circadian reporter cells, at 7 µM, actives lie on both sides.
Assay [4] can be described thus: antimalarial activity against Dd2 strain (AID 2302;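 active means growth inhibition above 50% at the single 2 µM test dose, taken to imply half-maximal potency below 2 µM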;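 further: 0% = DMSO untreated growth and 100% = chloroquine plus artemisinin killed control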). To be noted: P. falciparum Dd2 in RBCs, LDH growth readout, 72 h; at 2 µM; stronger effect = higher value.
Assay [5] in a line: HepG2 cytotoxicity, primary screen, cytotoxicity control for P. falciparum antimalarial project, cell-based, ATP luminescence (AID 2303;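 active means inhibition above 50%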;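 further: 0% = DMSO wells and 100% = digitonin-killed cells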). To be noted: HepG2 viability, 24-48 h, at 10 µM, stronger effect = higher value.
The target in assay [6] is L-lactate dehydrogenase (Plasmodium falciparum (isolate CDC / Honduras)) (UniProt Q27743). Description: PfLDH activity inhibition – cell lysate, 3D7 strain, counter-screen for P. falciparum growth inhibition project (AID 2304; call rule not given here;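 further: 0% = vehicle and 100% = reference inhibitor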). To be noted: P. falciparum 3D7 crude extract, LDH APAD/NBT absorbance; at 2 µM; stronger effect = higher value. A general note: The purpose of a counterscreen is to sort out artefacts and off-target activity.

The nature of assay [7]: inhibition of 3D7 malaria parasite growth – strain 3D7 (AID 2306; call rule not given here;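 further: 0% = DMSO wells and 100% = chloroquine plus artemisinin control wells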). To be noted: P. falciparum 3D7 erythrocytic growth, LDH absorbance, 72 h; at 2 µM; stronger effect = higher value.
For assay [8], the target named is Calcium-dependent protein kinase 1 (Plasmodium falciparum (isolate 3D7)) (UniProt P62344). The assay is described as follows: PfCDPK1 kinase inhibitors, biochemical, TCAMS library (AID 1159585; cut-off not given, nearly all actives have IC50 up to about 0.98 µM;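 further: inhibitors leave more ATP so luminescence rises with inhibition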). Particulars: recombinant PfCDPK1, Kinase-Glo ATP depletion luminescence.
For assay [9], the target named is Plasmodium falciparum protein kinase 6 (PK6, PF3D7_1337100) (UniProt Q8IDW1). The assay is described as follows: PfPK6 kinase inhibitors, biochemical, TCAMS library (AID 1159586; call rule not given here). To be noted: recombinant PfPK6, Kinase-Glo ATP depletion luminescence. (In general: Kinase-Glo measures the ATP left after a reaction by luminescence.)
Assay [10] deals with Protein kinase 7 (PK7), Plasmodium falciparum 3D7 (PF3D7_0213400) (UniProt Q7YTF7). Description: inhibition of Plasmodium PK7 catalytic activity – biochemical, TCAMS antimalarial set, Kinase-Glo luminescence (AID 1159587; call rule not given here). Particulars: recombinant PfPK7, Kinase-Glo ATP depletion luminescence.
For assay [11], the target named is Calcium-dependent protein kinase 4 (Plasmodium falciparum (isolate 3D7)) (UniProt Q8IBS5). The assay is described as follows: PfCDPK4 kinase inhibitors, biochemical, TCAMS library (AID 1159588; cut-off not given, nearly all actives have IC50 up to about 0.91 µM). Particulars: recombinant PfCDPK4, Kinase-Glo ATP depletion luminescence.
A short description of assay [12]: polyglutamine-triggered caspase-3 activation inhibitors, cell-based (AID 1583). Particulars: polyglutamine-induced caspase-3 activation, cell assay; stronger effect = higher value;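 tested at 10 µM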.
A short description of assay [13]: suppressors of polyQ aggregation in yeast, 75Q-TubU reporter (AID 1593). Particulars: Yeast 75Q polyglutamine aggregation reporter.
Assay [14] can be described thus: rescue of polyQ-huntingtin neuronal dysfunction in worms, whole organism, C. elegans mechanosensory neurons, N-terminal huntingtin (AID 1599). Particulars: touch response, stronger effect = higher value.
The nature of assay [15]: inhibitors of mitochondrial cytochrome c release, biochemical, purified mitochondria (AID 1603).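 Further: mouse liver mitochondria challenged with calcium chloride; signal normalized to the plate average as 100%.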 To be noted: stronger effect = lower value.
Assay [16] in a line: inhibitors of polyQ protein aggregation (AID 1604). Particulars: polyglutamine-induced protein aggregation inhibition assay; stronger effect = higher value; tested at 2.5 µM.
A short description of assay [17]: enhancers of glutamate uptake in motor neurons, MN-1 cell line (AID 1612).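 Further: tested at 1 µM final; 0% = mean of DMSO vehicle wells on each plate; positive means more glutamate uptake than control and negative means less.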 Particulars: MN-1 motor neuron cells, stronger effect = higher value.
Assay [18] is described as follows: reducers of polyQ inclusions in PC12 cells, cell-based, NGF-treated PC12, GFPQ80 (AID 1614).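 Further: lower means fewer inclusions and 0 means no inclusions at all.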 To be noted: PC12 NGF-treated GFP-polyQ80 inclusion reduction.
Assay [19] is described as follows: suppressors of polyglutamine aggregation in yeast, 75Q-TubH (AID 1616). Particulars: S. cerevisiae 75Q-TubH polyglutamine aggregation suppression; stronger effect = higher value.
Assay [20] in a line: phospholipid biosynthesis inhibitors in animal cells, primary screen, cell-based, LOPAC library, screen 4 (AID 1347384; call rule not given here). To be noted: phospholipid biosynthesis inhibition screen, at 10 µM.
In assay [21] the target is NAD(+) hydrolase SARM1 (Homo sapiens) (UniProt Q6SZW1). Description: SARM1 TIR NADase inhibitors, cell lysate, NAD-Glo luminescence (AID 1508614;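 active means compound whose remaining NAD level is above about 45 nM, limit read from the data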). To be noted: SAM-TIR HEK293T lysate NADase, at 1 µM, stronger effect = higher value.
Assay [22] concerns Aerobactin synthetase IucA (Klebsiella pneumoniae). Description: IucA aerobactin synthetase inhibitors, biochemical, Tocris library, absorbance (AID 1345561; call rule not given here;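 further: 100% = enzyme without compound and 0% = no enzyme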). To be noted: purified IucA enzyme assay, absorbance (OD) read-out; stronger effect = lower value;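 tested at 8 µM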.
A short description of assay [23]: sensitizers of A549 cells to miR-34 induction, primary screen, imaging, A549 dox-inducible miR-34, nuclei and caspase counts (AID 1347080;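 active means compounds whose cell count with miR-34 switched on is under 0.7 times the count with it off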). Particulars: A549 miR-34 inducible, Hoechst nuclei count, 48 h.
The nature of assay [24]: viability rescue of complex I mutant cybrids, primary screen, cell-based, galactose medium, ATP luminescence (AID 1645843;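 active means z-score of at least 1.8 in each of two replicates, scored against plate mean and spread of sample wells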;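 further: positive z means more ATP and so rescue of galactose-driven cybrid death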). To be noted: complex I mutant cybrid cells, 72 h, stronger effect = higher value.

Each structure is given as a SMILES string. Where “and” joins values, the source holds several entries; their conditions need not be identical. Identical values can stand only once. For some assays here: Potency and affinity values are given separately. Calls of active or inactive are those of the source.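 How the source made its calls, unless noted: active means at least 20% inhibition of 6-phosphogluconate dehydrogenase activity; inactive means the rest.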

L-lactate dehydrogenase (Plasmodium falciparum (isolate CDC / Honduras)), sequence (Q27743 whole entry, looked up): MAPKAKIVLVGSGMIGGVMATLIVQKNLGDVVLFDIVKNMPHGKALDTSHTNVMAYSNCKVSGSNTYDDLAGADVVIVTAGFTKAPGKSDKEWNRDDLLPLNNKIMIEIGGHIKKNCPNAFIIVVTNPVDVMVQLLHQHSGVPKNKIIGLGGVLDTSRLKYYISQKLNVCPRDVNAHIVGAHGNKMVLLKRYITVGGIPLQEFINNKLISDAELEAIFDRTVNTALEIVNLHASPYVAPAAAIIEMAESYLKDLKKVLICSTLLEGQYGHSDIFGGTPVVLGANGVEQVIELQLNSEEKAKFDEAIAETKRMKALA
6-phosphogluconate dehydrogenase, decarboxylating (Homo sapiens), sequence (P52209 whole entry, looked up, the tested form may be a part): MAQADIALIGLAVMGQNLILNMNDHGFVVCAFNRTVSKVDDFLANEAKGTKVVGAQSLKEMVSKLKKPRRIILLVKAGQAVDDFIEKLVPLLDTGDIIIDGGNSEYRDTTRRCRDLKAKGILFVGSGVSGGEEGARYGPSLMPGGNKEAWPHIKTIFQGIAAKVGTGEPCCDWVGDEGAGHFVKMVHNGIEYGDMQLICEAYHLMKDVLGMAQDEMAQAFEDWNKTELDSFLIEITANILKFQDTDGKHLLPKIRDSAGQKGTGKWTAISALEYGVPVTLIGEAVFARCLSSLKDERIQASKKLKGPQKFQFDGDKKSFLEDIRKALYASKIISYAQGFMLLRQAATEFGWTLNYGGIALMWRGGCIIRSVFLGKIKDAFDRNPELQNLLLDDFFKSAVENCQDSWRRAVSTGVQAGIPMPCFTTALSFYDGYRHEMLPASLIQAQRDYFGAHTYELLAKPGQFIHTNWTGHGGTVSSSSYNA
Mitogen-activated protein kinase 7 (Homo sapiens), sequence (Q13164 whole entry, looked up, the tested form may be a part): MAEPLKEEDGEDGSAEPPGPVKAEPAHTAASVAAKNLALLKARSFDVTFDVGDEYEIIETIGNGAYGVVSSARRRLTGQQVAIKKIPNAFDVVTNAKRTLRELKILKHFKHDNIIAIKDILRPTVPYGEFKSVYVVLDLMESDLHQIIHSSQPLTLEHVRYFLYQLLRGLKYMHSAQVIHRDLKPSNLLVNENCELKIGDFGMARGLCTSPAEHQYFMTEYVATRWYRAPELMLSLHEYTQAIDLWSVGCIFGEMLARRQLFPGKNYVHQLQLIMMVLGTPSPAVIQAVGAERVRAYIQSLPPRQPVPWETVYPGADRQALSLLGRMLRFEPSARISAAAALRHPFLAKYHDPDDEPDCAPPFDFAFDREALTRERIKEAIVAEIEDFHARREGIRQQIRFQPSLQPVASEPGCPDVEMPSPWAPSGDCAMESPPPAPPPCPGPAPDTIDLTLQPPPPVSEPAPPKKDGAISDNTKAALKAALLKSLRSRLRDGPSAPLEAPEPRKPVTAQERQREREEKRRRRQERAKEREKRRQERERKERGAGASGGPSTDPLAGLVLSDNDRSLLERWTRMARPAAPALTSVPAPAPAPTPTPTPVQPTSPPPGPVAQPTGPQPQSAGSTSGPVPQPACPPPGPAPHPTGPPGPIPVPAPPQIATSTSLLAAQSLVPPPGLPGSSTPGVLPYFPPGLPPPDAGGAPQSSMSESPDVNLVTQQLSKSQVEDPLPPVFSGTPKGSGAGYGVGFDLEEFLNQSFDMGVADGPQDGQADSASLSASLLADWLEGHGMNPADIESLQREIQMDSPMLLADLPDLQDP
NAD(+) hydrolase SARM1 (Homo sapiens), sequence (Q6SZW1 whole entry, looked up): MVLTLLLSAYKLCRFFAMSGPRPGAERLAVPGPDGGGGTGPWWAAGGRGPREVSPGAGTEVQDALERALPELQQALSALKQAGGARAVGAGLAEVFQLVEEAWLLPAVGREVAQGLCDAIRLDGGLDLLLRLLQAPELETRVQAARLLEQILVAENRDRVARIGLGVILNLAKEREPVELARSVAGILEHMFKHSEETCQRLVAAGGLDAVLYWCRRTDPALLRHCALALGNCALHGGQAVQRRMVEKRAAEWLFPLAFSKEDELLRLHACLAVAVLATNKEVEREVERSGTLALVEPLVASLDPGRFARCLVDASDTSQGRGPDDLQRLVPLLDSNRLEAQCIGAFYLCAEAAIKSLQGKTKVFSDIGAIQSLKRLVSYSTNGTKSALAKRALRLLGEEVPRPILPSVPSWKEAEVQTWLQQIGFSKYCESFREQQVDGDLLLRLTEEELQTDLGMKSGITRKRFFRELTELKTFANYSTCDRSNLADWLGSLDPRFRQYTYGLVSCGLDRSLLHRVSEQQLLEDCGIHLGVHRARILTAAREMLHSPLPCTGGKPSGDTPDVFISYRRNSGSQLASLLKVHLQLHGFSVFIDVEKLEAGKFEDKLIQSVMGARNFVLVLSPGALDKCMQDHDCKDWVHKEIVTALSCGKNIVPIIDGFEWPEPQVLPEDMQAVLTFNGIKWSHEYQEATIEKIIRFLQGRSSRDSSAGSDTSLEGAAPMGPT
Plasmodium falciparum protein kinase 6 (PK6, PF3D7_1337100), sequence (Q8IDW1 1-305): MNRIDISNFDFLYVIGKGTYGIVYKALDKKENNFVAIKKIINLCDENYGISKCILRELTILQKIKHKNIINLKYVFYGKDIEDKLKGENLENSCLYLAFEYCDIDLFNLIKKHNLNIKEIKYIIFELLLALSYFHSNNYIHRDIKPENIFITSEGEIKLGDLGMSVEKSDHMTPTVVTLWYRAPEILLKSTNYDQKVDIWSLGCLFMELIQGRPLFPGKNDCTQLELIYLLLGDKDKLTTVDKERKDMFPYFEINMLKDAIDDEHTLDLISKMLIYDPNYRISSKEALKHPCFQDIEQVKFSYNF
Calcium-dependent protein kinase 1 (Plasmodium falciparum (isolate 3D7)), sequence (P62344 whole entry, looked up): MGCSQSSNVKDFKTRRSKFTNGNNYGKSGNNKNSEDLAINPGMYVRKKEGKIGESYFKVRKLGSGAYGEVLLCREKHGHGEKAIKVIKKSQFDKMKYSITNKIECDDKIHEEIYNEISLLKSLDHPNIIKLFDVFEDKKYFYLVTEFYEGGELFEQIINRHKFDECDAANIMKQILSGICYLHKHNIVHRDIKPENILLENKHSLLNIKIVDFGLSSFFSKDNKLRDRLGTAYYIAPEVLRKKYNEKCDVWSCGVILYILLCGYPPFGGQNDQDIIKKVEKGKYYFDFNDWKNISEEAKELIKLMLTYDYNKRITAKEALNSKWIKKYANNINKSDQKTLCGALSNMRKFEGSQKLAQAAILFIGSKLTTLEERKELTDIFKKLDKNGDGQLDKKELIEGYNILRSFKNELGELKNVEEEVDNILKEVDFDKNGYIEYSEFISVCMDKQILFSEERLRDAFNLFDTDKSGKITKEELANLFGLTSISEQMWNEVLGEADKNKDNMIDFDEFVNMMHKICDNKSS
Protein kinase 7 (PK7), Plasmodium falciparum 3D7 (PF3D7_0213400), sequence (Q7YTF7 1-343): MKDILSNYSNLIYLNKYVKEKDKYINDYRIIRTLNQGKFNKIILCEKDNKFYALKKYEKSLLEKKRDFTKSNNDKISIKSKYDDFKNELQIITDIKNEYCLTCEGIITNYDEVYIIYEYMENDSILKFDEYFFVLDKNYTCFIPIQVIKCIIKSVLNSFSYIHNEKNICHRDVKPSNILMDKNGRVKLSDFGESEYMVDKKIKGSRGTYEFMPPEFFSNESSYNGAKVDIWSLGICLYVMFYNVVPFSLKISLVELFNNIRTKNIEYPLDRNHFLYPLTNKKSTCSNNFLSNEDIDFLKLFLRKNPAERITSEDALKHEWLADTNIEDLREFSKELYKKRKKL
Calcium-dependent protein kinase 4 (Plasmodium falciparum (isolate 3D7)), sequence (Q8IBS5 whole entry, looked up): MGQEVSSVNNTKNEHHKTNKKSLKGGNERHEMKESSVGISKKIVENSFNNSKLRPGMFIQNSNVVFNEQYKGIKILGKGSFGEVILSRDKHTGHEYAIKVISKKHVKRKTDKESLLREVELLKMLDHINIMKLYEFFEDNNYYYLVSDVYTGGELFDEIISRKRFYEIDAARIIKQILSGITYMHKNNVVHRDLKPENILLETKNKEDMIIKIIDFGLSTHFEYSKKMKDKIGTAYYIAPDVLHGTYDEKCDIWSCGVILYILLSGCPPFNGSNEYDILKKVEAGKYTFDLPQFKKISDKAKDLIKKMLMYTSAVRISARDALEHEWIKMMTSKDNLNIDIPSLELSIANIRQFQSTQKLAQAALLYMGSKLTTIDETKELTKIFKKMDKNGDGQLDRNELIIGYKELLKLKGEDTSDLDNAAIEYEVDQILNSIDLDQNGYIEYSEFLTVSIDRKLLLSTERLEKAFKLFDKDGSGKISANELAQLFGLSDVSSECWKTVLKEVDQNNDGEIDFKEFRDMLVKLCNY

For orientation: inhibition means the drop in the measured response relative to a control, in per cent. `C/C=C(\C)C(=O)O[C@H]1C[C@@H](OC(C)=O)[C@@]2(C(=O)OC)CO[C@H]3[C@@H](O)[C@@](C)([C@]45O[C@@]4(C)[C@H]4C[C@@H]5O[C@@H]5OC=C[C@@]54O)[C@H]4[C@]1(CO[C@]4(O)C(=O)OC)[C@@H]32`: the inhibition in assay [1] was 3.41% (inactive). For the same compound, the luciferase signal in assay [2] was 12 AU (inactive).

On to `Cc1c(O)c(O)cc2c1CC=C1[C@@]2(C)CC[C@@]2(C)[C@@H]3C[C@](C)(C(=O)O)CC[C@]3(C)CC[C@]12C`, for which the inhibition in [1] is -26.2% (inactive). In addition, the luciferase signal in [2] was 128 AU (inactive).

Take `CC1CC(Cl)CCC1C(=O)OC(C)(C)C` (centres undefined): the inhibition in [1] was -3.82% (inactive). In assay [2], the luciferase signal is 40 AU (inactive).

`NNCc1cccc(O)c1`: the period change in assay [3] was -0.07 h (inactive). The inhibition in assay [1] was 15.8% (inactive).

For the compound `O=C(Nc1ccccc1Cl)NC1CCC(CN2CCC(c3c[nH]c4ccccc34)CC2)CC1` (centres undefined), the growth inhibition in assay [4] is 31% (inactive) and 34% (inactive); in assay [7], 98% (active) and 101% (active). Also, the inhibition is 32% (inactive) and 37% (inactive) in assay [5]; 0% (inactive) and -2% (inactive) in [6]. In addition, the result in [8], in [9], in [10] and in [11] was inactive.

Regarding `COP(=S)(OC)Oc1ccc([N+](=O)[O-])cc1`, the inhibition in [1] was -0.396% (inactive). Also, the luciferase signal in [2] was 72 AU (inactive).

On to `CC(C)CC(NC(=O)C(Cc1ccccc1)NC(=O)CNC(=O)CNC(=O)C(N)Cc1ccc(O)cc1)C(=O)O` (centres undefined), for which the values for the inhibition in assay [12] and in assay [1] were -1.79% and 11% (inactive), respectively. Further, the score in assay [13] was determined as 1.42. In assay [14], this compound had a rescue above control of 3.43. Besides, the cytochrome c release ratio in assay [15] was determined as 0.97. For the same compound, the inhibition of aggregation in assay [16] was 27.9%. Also, the glutamate uptake change in assay [17] came out at 12.5%. The same compound came in with an inclusion score in assay [18] of 2. Besides, in assay [19], the aggregation suppression score was 1.27.

Take `CC(=O)OCC1=C(C(=O)O)N2C(=O)[C@@H](NC(=O)CCC[C@@H](N)C(=O)O)[C@H]2SC1`: in assay [1], the inhibition is -2.43% (inactive). In addition, the call in [20] was inactive. Also, the remaining NAD in assay [21] is 10 nM (inactive).

As for `COC(=O)[C@]1(C)CC[C@]2(C)CC[C@]3(C)C4=CCc5c(cc(O)c(O)c5C)[C@]4(C)CC[C@@]3(C)[C@@H]2C1`, the inhibition in [1] is 5.04% (inactive). Moreover, in [2], the luciferase signal was 20 AU (inactive).

With `O=C1CCCC2C3CC(CN12)C1CCCCN1C3` (centres undefined), in assay [1], the inhibition was -2.75% (inactive). In assay [2], the luciferase signal is 60 AU (inactive).

With `CC(=O)O[C@@H]1C[C@H]2C(C)(C)C(=O)C=C[C@]2(C)[C@H]2CC[C@]3(C)C(=CC(=O)O[C@H]3c3ccoc3)[C@@]21C`, the inhibition in [1] was 4.47% (inactive). Also, in assay [2], the luciferase signal is 44 AU (inactive).

By remaining activity is commonly meant the signal under treatment as a percentage of the control signal. Consider `COC(=O)/C=C/C(=O)N[C@@H]1CC[C@@]2(O)[C@H]3Cc4ccc(O)c5c4[C@@]2(CCN3CC2CC2)[C@H]1O5`, for which the growth inhibition was 66% (active) in assay [4] and 95% (active) in [7]. Moreover, the inhibition was 9% (inactive) in [5] and -2% (inactive) in assay [6]. Besides, the result in assay [8], in [9], in assay [10] and in assay [11] was inactive. Besides, the remaining activity in assay [22] was 109% (inactive). The fold change in assay [23] (stronger effect = lower value) is 0.925 (inactive); in [23] (measured here: relative caspase fold change +Dox/-Dox) it was 0.877. Moreover, the cell count turned out to be 7410 in [23] (measured here: total cells with miR-34 induction, stronger effect = lower value) and 8010 in assay [23] (measured here: total cells without miR-34 induction). Besides, the z-score in assay [24] was -0.405 (inactive).

Regarding `CC1(C)C(=O)C=C[C@]2(C)[C@H]3CC[C@@]4(C)[C@H](c5ccoc5)OC(=O)[C@H]5O[C@]54[C@]3(C)[C@H](O)C[C@@H]12`, the inhibition in assay [1] was 3.18% (inactive). Moreover, in assay [2], the luciferase signal was 16 AU (inactive).

In the case of `CO[C@H]1C[C@H](O[C@H]2CC[C@@]3(C)[C@H](CC[C@@H]4[C@@H]3CC[C@]3(C)[C@@H](C5=CC(=O)OC5)[C@@H](OC(C)=O)C[C@]43O)C2)O[C@@H](C)[C@@H]1O`, the inhibition in assay [1] was 5.8% (inactive). The luciferase signal in [2] is 32 AU (inactive).

As to `C[C@@H](CO)NC(=O)[C@@H]1C=C2c3cccc4[nH]cc(c34)C[C@H]2N(C)C1`, the inhibition in [1] was -3.88% (inactive). Also, the remaining NAD in [21] was 10 nM (inactive). Also, in assay [2], the luciferase signal was 20 AU (inactive).

As for `C[C@H]1O[C@@H](O[C@H]2[C@@H](O)C[C@H](O[C@H]3[C@@H](O)C[C@H](O[C@H]4CC[C@@]5(C)[C@H](CC[C@@H]6[C@@H]5CC[C@]5(C)[C@@H](C7=CC(=O)OC7)[C@@H](O)C[C@]65O)C4)O[C@@H]3C)O[C@@H]2C)C[C@H](O)[C@@H]1O`, the inhibition in assay [1] is -2.27% (inactive). Besides, the luciferase signal in assay [2] is 16 AU (inactive).
